Data as given in PubChem BioAssay (NCATS).
Results filed as inconclusive are left out. The source made the active and inactive calls. The call rests on the fitted dose curve; in most records, active means well fitted inhibition curve with a large enough effect; inconclusive means small, poorly fitted or top-dose-only effect; inactive means flat fitted curve, though single readings scatter.

Columns and labels:
Test in all cases: qHTS profiling for inhibitors of Plasmodium falciparum proliferation (AID 504749); further: nearly all actives have a fitted effect of over 60% in size
3D7 = conditions: P. falciparum in erythrocytes, SYBR Green DNA, 72 h; series mostly up to 12.8 µM
Method in brief: (§1)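 Quantitative HTS: compounds pinned into medium, infected erythrocytes added (0.3% parasitemia, 2.5% hematocrit), 72 h culture at 37 C under 5% CO2. Saponin/Triton lysis with SYBR Green I, overnight RT, then fluorescence read.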

AS120 = conditions: P. falciparum in erythrocytes, SYBR Green DNA, 72 h; series mostly up to 28.7 µM
Method in brief: as §1

ATS189 = conditions: P. falciparum in erythrocytes, SYBR Green DNA, 72 h; series mostly up to 12.8 µM
Method in brief: as §1

CP185 = conditions: P. falciparum in erythrocytes, SYBR Green DNA, 72 h; series mostly up to 12.8 µM
Method in brief: as §1

CP191 = conditions: P. falciparum in erythrocytes, SYBR Green DNA, 72 h; series mostly up to 12.8 µM
Method in brief: as §1

CP192 = conditions: P. falciparum in erythrocytes, SYBR Green DNA, 72 h; series mostly up to 28.7 µM
Method in brief: as §1

CP194 = conditions: P. falciparum in erythrocytes, SYBR Green DNA, 72 h; series mostly up to 12.8 µM
Method in brief: as §1

CP201 = conditions: P. falciparum in erythrocytes, SYBR Green DNA, 72 h; series mostly up to 12.8 µM
Method in brief: as §1

CP203 = conditions: P. falciparum in erythrocytes, SYBR Green DNA, 72 h; series mostly up to 12.8 µM
Method in brief: as §1

CP247 = conditions: P. falciparum in erythrocytes, SYBR Green DNA, 72 h; series mostly up to 12.8 µM
Method in brief: as §1

CP286 = conditions: P. falciparum in erythrocytes, SYBR Green DNA, 72 h; series mostly up to 12.8 µM
Method in brief: as §1

CP291 = conditions: P. falciparum in erythrocytes, SYBR Green DNA, 72 h; series mostly up to 12.8 µM
Method in brief: as §1

CP305 = conditions: P. falciparum in erythrocytes, SYBR Green DNA, 72 h; series mostly up to 12.8 µM
Method in brief: as §1

DFO2036 = conditions: P. falciparum in erythrocytes, SYBR Green DNA, 72 h; series mostly up to 12.8 µM
Method in brief: as §1

DIV30 = conditions: P. falciparum in erythrocytes, SYBR Green DNA, 72 h; series mostly up to 12.8 µM
Method in brief: as §1

HB3 = conditions: P. falciparum in erythrocytes, SYBR Green DNA, 72 h; series mostly up to 12.8 µM
Method in brief: as §1

P94_40 = conditions: P. falciparum in erythrocytes, SYBR Green DNA, 72 h; series mostly up to 12.8 µM
Method in brief: as §1

PC49 = conditions: P. falciparum in erythrocytes, SYBR Green DNA, 72 h; series mostly up to 12.8 µM
Method in brief: as §1

TAB109 = conditions: P. falciparum in erythrocytes, SYBR Green DNA, 72 h; series mostly up to 12.8 µM
Method in brief: as §1

TAB113 = conditions: P. falciparum in erythrocytes, SYBR Green DNA, 72 h; series mostly up to 12.8 µM
Method in brief: as §1

Measured: Potency
Potency means the concentration at half of the fitted maximal effect.

Cc1cc(/C=C\c2ccc3cc(N(C)C)ccc3[n+]2C)c(C)n1-c1ccccc1
active: 3D7 891 nM | AS120 3160 nM | ATS189 3160 nM | CP185 1580 nM | CP191 1410 nM | CP192 2030 nM | CP194 2870 nM | CP201 3220 nM | CP203 2280 nM | CP247 3550 nM | CP286 355 nM | CP291 3610 nM | CP305 2560 nM | DFO2036 1780 nM | DIV30 2560 nM | HB3 2820 nM | P94_40 1000 nM | PC49 3160 nM | TAB109 1410 nM | TAB113 1780 nM
